The list is not random: actives were taken first. Their share in the collection is about 5.7%.
hgDAF12 agonist: hgDAF-12 agonism, primary luciferase screen; hit rate 1.8% among 370,000; HEK293 GAL4-hgDAF12 UAS-luciferase reporter, agonist luminescence; normalized to butyrate control; AID 687014; activation, % at 6.8 µM;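 active = activation above a cutoff set at the mean of all screened compounds plus 3 SD, cut at about 10% in these data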
DAX1 inh-1: inhibitors of DAX1 repression of SF-1 activated StAR promoter. HEK293T StAR-luciferase reporter, SF-1/DAX-1 repression relief. inhibition, % at 6.8 µM. hit rate 1.1% among 370,000;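 active = inhibition above the mean over all tested compounds plus 3 SD, cut at about 3.6% in these data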;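 note: higher inhibition means more luminescence from relief of DAX-1 repression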
ssDAF-12 act: S. stercoralis DAF-12 activation, primary screen; HEK293 ssDAF-12/GRIP1 lit1-tk-luc reporter, luminescence; % of 3 µM dafachronic acid response; activation, % at 6.8 µM; hit rate 1% among 370,000; AID 652126;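 active = activation above the mean over all tested compounds plus 3 SD, cut at about 0.9% in these data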
hcDAF-12 act: activators of H. contortus DAF-12 nuclear receptor; HEK293 hcDAF-12 lit1-tk-luc reporter, luminescence; 0% DMSO, 100% Δ7-dafachronic acid; activation, % at 6.8 µM; hit rate 1.4% among 370,000; AID 652067;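 active = activation above the mean of all tested compounds plus 3 SD, cut at about 5.5% in these data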
DAX1 inh-2: inhibitors of human orphan nuclear receptor DAX1 (NR0B1). P51843. HEK293 Gal4-DAX1 luciferase reporter, luminescence. inhibition, % at 6.75 µM. hit rate 0.99% among 340,000;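 active = inhibition above the mean over all tested compounds plus 3 SD, cut at about 4.2% in these data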;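 note: inhibition shows as a rise in luminescence from relieved DAX1 repression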
AHR act: activates the human aryl hydrocarbon receptor; AID 2796; hit rate 2.5% among 320,000; activation, % at 5 µM; AHR-responsive luciferase reporter cells, luminescence; P35869; in the data active = activation above about 47%
Target sequence (P35869 whole entry, looked up): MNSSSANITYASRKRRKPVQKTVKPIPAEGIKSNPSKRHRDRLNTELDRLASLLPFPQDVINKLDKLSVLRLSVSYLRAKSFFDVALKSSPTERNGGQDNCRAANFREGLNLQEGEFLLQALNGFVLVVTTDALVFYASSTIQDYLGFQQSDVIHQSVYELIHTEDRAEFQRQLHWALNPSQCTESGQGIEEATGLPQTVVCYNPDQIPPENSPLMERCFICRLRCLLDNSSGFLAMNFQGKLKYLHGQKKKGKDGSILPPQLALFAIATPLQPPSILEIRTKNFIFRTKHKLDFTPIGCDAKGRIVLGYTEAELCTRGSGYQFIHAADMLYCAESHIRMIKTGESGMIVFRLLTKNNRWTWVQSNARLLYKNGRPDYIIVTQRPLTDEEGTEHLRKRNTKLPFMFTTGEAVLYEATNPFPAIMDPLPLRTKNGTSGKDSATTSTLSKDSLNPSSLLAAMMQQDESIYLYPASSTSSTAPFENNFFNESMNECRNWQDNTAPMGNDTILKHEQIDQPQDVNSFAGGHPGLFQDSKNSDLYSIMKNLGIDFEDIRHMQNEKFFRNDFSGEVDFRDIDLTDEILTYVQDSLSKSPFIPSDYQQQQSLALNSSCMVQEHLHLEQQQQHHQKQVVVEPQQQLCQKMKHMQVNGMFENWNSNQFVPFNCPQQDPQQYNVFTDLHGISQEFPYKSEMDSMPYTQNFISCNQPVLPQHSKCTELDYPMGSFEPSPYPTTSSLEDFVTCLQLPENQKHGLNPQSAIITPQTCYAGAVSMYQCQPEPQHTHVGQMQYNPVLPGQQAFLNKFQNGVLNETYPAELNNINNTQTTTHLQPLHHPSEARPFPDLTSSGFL
A number is an active result; - = inactive; . = no result shown.

SMILES | hgDAF12 agonist | DAX1 inh-1 | ssDAF-12 act | hcDAF-12 act | DAX1 inh-2 | AHR act
O=c1c(Cl)c(Nc2cccc(Cl)c2)cnn1-c1nc2ccccc2s1 | - | - | - | 5.9 | - | -
O=C(CS(=O)(=O)Cc1ccccc1)N1CCc2ccccc21 | - | - | - | - | - | -
O=C(N/N=C\c1ccc([N+](=O)[O-])o1)c1cncc(Br)c1 | - | - | - | - | - | -
CC(C)(C)c1ccc(C(=O)OCC(=O)NC2CC2)cc1 | - | - | - | - | - | .
Cc1ccc2nc(SCC(=O)NC(=O)NCc3ccco3)[nH]c2c1 | - | - | - | - | - | 61
Cc1cc(C(=O)NCCC2=CCCCC2)ccc1[N+](=O)[O-] | 10.9 | - | - | - | . | -
CC(Sc1nc(-c2ccccc2)cc(C(F)(F)F)n1)C(=O)N1CCC(C(N)=O)CC1 (configuration not stated) | - | - | - | - | - | -
O=C(Nc1ccc2c(c1)OCO2)c1ccc2sc([C@@H]3O[C@H](CO)[C@@H](O)[C@H]3O)nc2c1 | - | - | - | - | . | .
O=C(C[C@H]1C/C=C\C[C@H](Cc2ccc(F)cc2)C(=O)O[C@@H](c2ccccc2)CNC1=O)NCCO | - | - | - | - | - | -
O=C(Nc1nccs1)c1ccc2sc([C@H]3C[C@H](O)[C@@H](CO)O3)nc2c1 | - | - | - | - | . | .
CC(=O)c1ccc(OCCn2c(SCC(=O)O)nc3ccccc32)cc1 | - | - | - | 6.4 | - | .
Cc1ccsc1/C=N\NC(=O)c1n[nH]c2c1CCC2 | - | - | 1.0 | 6.0 | - | -
N#Cc1ccccc1OCC(=O)NC1CCCCCC1 | 10.9 | - | - | - | - | .
O=Cc1c(NCc2ccco2)nc2ccccn2c1=O | - | - | - | - | - | -
Nc1c(Cl)cc(C2=NCCn3nc4ccccc4c32)cc1Cl | - | - | - | - | - | -
O=C(O)CCC(=O)N1N=C(c2ccccc2)CC1c1ccc2c(c1)OCO2 (configuration not stated) | - | - | - | 5.7 | - | .
Cc1cc(C)c2cc(C#N)c(NCCNC(=S)NCCCN3CCOCC3)nc2c1 | - | - | - | - | - | -
CC1(C)CC(=O)C=C(Nc2ccc(Cl)c(Br)c2)C1 | - | - | - | - | - | 68
c1csc(-c2noc(COc3ccc4c(c3)CCCC4)n2)c1 | 12 | 4.0 | - | - | - | -
CCCc1cc(=O)[nH]c(SCC(=O)c2c[nH]c3ccccc23)n1 | - | - | - | - | - | -
Cc1c(=O)n(OCc2cccc(F)c2)c2ccccc2[n+]1[O-] | - | - | - | - | - | 84
CN(CCc1ccccn1)c1ccccc1 | 12 | - | - | 6.2 | - | .
Cc1cccc(N=C2NC(=O)S/C2=C\c2ccco2)c1 | - | - | - | - | - | 68
Cc1nc2ccccc2c(=O)n1CCc1ccccc1 | - | - | - | - | - | 51
COc1ccc(OC)c(NC(=O)c2cnc3n(c2=O)CCS3)c1 | - | - | - | - | - | 50.4
SMILES | hgDAF12 agonist | DAX1 inh-1 | ssDAF-12 act | hcDAF-12 act | DAX1 inh-2 | AHR act
CCCCc1nc2cc(C(=O)N3CCCC3)ccc2o1 | - | 4.0 | - | - | - | -
O=C(NCC1CCCO1)c1cc(-c2ccncc2)nc2ccccc12 (configuration not stated) | - | - | - | - | - | .
O=C(N/N=C/c1c(O)ccc2ccccc12)c1cccnc1 | - | - | - | - | - | 73.2
Cc1cc(/C=C2\C(=O)NN(c3ccccc3)C2=O)c(C)n1-c1ccccc1O | - | - | - | - | 5.4 | -
CCc1nnc(NC(=S)Nc2ccccc2)s1 | 11.9 | - | - | - | - | -
O=C/C(=C\Nc1ccc(Cl)cn1)c1nc2cc(Cl)ccc2o1 | - | - | - | - | - | 51.2
Cc1ccc(S(=O)(=O)N2CCCN(C(=O)c3cc4ccccc4[nH]3)CC2)cc1 | - | - | - | 5.8 | - | 62
O=C(COC(=O)CC1CC2CCC1C2)NCc1ccc(F)cc1 (configuration not stated) | - | - | - | - | - | -
CCc1cc(C(=O)c2ccccc2)c(N)s1 | - | - | - | - | - | -
CC(C)(C)c1nc(N)nc(=O)[nH]1 | - | - | - | - | - | -
Cn1c(C(C#N)/C(=N\S(=O)(=O)c2cccs2)c2ccccc2)nc2ccccc21 (configuration not stated) | - | - | - | - | - | 79
Nc1ccc2c(c1Cl)C(=O)c1ccc(N)c(Cl)c1C2=O | - | - | 1.1 | - | - | .
COc1ccc(CN=C(Nc2ccccc2)SC2CC(=O)N(C)C2=O)cc1 (configuration not stated) | - | - | - | - | - | -
Cc1nc(/C=C/c2ccccc2)cc(/C=C/c2ccccc2)n1 | - | - | - | - | - | -
O=P(Cc1ccncc1)(c1ccccc1)c1ccccc1 | - | - | - | - | 5.9 | -
COc1ccc(Nc2nc(C)c3ccccc3n2)cc1 | - | - | 1.1 | 6.5 | - | -
COc1ccc(CCNS(=O)(=O)c2c(C)n[nH]c2C)cc1 | - | - | - | - | . | .
CN(CCc1nc2ccccc2[nH]1)Cc1nc(CC2CC2)no1 | - | - | - | - | - | -
COc1cc(/C=C/c2ccc3cccc(O)c3n2)cc(OC)c1OC | - | - | - | - | - | -
O=C(Cn1c2[n+](c3ccc(C(F)(F)F)cc31)CCCCC2)Nc1ccccc1 | - | - | - | 5.9 | - | -
CCc1nc(SCC#N)c(C#N)cc1C | . | . | . | . | . | -
COc1cc(/C=C2\SC(N)=NC2=O)cc(Cl)c1O | - | - | - | - | 4.4 | -
COc1cc(OC)cc(C(=O)Nc2cccc3cccnc23)c1 | - | - | - | - | - | 50
Cc1ccc(Cl)c2c1NC(=O)C2(O)CC(=O)c1ccc(F)cc1 (configuration not stated) | - | - | - | - | - | -
Cc1noc(C(=O)Nc2ccc(C#N)cc2)c1Cl | - | - | - | - | - | .
COc1ccc(NC(=O)C2Cc3c(-c4cccc(C(C)=O)c4)ccnc3O2)cc1OC (configuration not stated) | - | - | - | - | . | .
O=C(O)c1cc([N+](=O)[O-])ccc1Nc1ccccc1 | - | - | - | - | 4.3 | -

High-throughput results as filed in PubChem BioAssay.
